# The campaign covered roughly 360,000 compounds. About 7,500 (2.1%) were called active. Inconclusive results (about 8%) are left out. Calls follow the shape of the dose curve; as a rule, active = well fitted cell-killing curve with a large enough effect; inconclusive = small, poorly fitted or top-dose-only effect, or effect the other way, or another doubt; inactive = no such curve, though single readings can be large or run the other way. The entries come from a sample that favours actives as a whole. A call without a number means that no potency is given here.
# Experiment: qHTS for induction of synthetic lethality in tumor cells producing 2HG: qHTS for the HT-1080-IDH1KD cell line
# Settings: HT-1080 IDH1 knockdown viability, ATP luminescence, 48 h; series mostly up to 46.1 µM
# Method in brief: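 % activity derives from luminescence (CellTiter-Glo), normalised to DMSO and no-cell wells. HT-1080-IDH1KD cells, 750/well, had 48 h compound exposure at 37 °C.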
# Potency is read from the fitted curve at half-maximal effect.
row,SMILES,Potency
1,CCCCc1nnc(NC(=O)CS(=O)(=O)Cc2ccccc2)s1,inactive
2,CCC(=O)N1CCCC1(C)C(=O)Nc1ccc2c(c1)CCN2C(C)=O (stereo unspecified),inactive
3,COc1ccc(NC(=O)c2nc(-n3nc(C)cc3C)ccc2Cl)cc1Cl,inactive
4,COc1ccc(/C=N/NC(=O)CNC(=O)c2ccc(S(=O)(=O)N3CCCC3)cc2)c(OC)c1,inactive
5,CC(=O)OC1CCC2(C)C(=CCC3C4CC(=O)N(O)C(=O)C4(C)CCC32)C1 (stereo unspecified),25.9 µM (active)
6,O=[N+]([O-])c1c(NCCO)cc(Sc2nc3ccccc3s2)c2nonc12,3.16 µM (active)
7,COC(=O)c1ccc2c(c1)S(=O)(=O)NC2C (stereo unspecified),inactive
8,Cc1ccc(-c2nc3ccc(Cl)cn3c2Cc2ccccc2)cc1,inactive
9,COc1ccc(/C=C/c2noc(-c3ccccc3OC(C)=O)n2)cc1,inactive
10,CCc1nnc(NC(=O)c2ccco2)s1,inactive
11,Cc1ccc(OCC(=O)OC(C)CN(C)Cc2ccccc2)cc1 (stereo unspecified),inactive
12,CCOC(=O)[C@]12CCCC=C1N(CCC1=CCCCC1)C(=O)[C@H](CC(=O)N1CCCCC1)C2,inactive
13,CCCn1c(N)c(C(=O)CSc2nnc(Cc3cccs3)n2C2CC2)c(=O)[nH]c1=O,inactive
14,C[C@@H]1CN([C@H](C)CO)C(=O)CCCn2cc(nn2)CO[C@H]1CN(C)S(=O)(=O)c1ccc(Oc2ccccc2)nc1,inactive
15,COc1ccc(CNC(=O)CCn2cccc2)cc1,inactive
16,CC1(C)OC(=O)C2=C(C[C@@H](C3CC3)O[C@H]2c2ccc(Cl)cc2)O1,inactive
17,COC(=O)[C@]12CCCCC=C1N(CCC1=CCCCC1)C(=O)[C@H](CC(=O)N1CCSCC1)C2,inactive
18,CCN1CCN(c2cc3nc(C)n(Cc4ccccc4)c(=O)c3cc2NC(=O)c2ccccc2F)CC1,20.6 µM (active)
19,COc1ccccc1NC(=O)C(CC(=O)O)Cc1cc(C)cc(C)c1 (stereo unspecified),inactive
20,CC1Cc2[nH][nH]c(=O)c2C(C2CCCC2)O1 (stereo unspecified),inactive
21,CC1CN(C(=O)CCC(=O)NCCCN2CCC(Cc3ccccc3)CC2)c2cc(Cl)ccc2O1 (stereo unspecified),16.4 µM (active)
22,Cc1ccc(-c2csc(-c3c[nH]c4ccccc34)n2)cc1,inactive
23,O=[N+]([O-])c1ccccc1S(=O)(=O)Nc1cccc2cccnc12,11.6 µM (active)
24,COc1ccc(C(=O)NCC[N+](C)(C)C)cc1,inactive
25,Cc1cc(Br)cn2c(Cc3ccsc3)c(-c3ccc(C#N)cc3)nc12,inactive
26,COc1cccc(C(=O)Nc2ccc(N3CCN(C(=O)c4ccco4)CC3)cc2)c1,11.6 µM (active)
